This note sets out measurements from PubChem BioAssay (EPA / NIEHS).

“And” between values parts separate entries of the source, which are not always exact repeats. Equal values may be shown once. Some structures have more than one record in an assay (separate samples or runs), and their calls can disagree. The source made the active and inactive calls. The calls were made as follows: active = hit-call score of the fitted dose curve at least 0.9, where 1 is the maximum; inactive = score below 0.9.

Read-out in the first assay: Tissue plasminogen activator (tPA), PLAT (gene 5327)
The assay is described as follows: BSK_BE3C_tPA: BioMAP Diversity Plus: BE3C Assay for Tissue plasminogen activator (tPA) Biomarker Activity (AID 2283041).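 As to outcome: tPA level quantified by ELISA one day after compound addition.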 Particulars: primary human bronchial epithelial cells; actives raise or lower the signal. A digest of the protocol: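 Bidirectional curve fitting relative to DMSO defined activity, with tPA detected by ELISA in chemically treated human bronchial epithelial primary cells at 24 hours.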
Consider `ClCC(Cl)CCl`, for which the outcome was inactive.

`CCOP(=S)(OCC)SCSP(=S)(OCC)OCC`: the result was inactive.

On to `CC(=O)C(Cl)C(=O)N(C)C` (stereo unspecified), for which the concentration at half-maximal activity (AC50) was 20 µM (active).

Turning to `COc1cc(-c2ccc(N)c(OC)c2)ccc1N`, the outcome was inactive.

As to `O=C1C2(Cl)C3(Cl)C4(Cl)C(Cl)(Cl)C5(Cl)C3(Cl)C1(Cl)C5(Cl)C24Cl` (stereo unspecified), the concentration at half-maximal activity (AC50) was 3 µM (active).

Consider `CCOC(=O)/C=C(C)/C=C/C[C@@H](C)CCCC(C)C`, for which the AC50 was 9.78 µM (active).

In the case of `CCOP(=S)(OCC)Oc1ccc(S(C)=O)cc1` (stereo unspecified), the outcome was inactive.

As to `ClC1(Cl)C2(Cl)C3(Cl)C4(Cl)C(Cl)(Cl)C5(Cl)C3(Cl)C1(Cl)C5(Cl)C24Cl` (stereo unspecified), the outcome was inactive.

As to `CCC(=O)C(CC(C)N(C)C)(c1ccccc1)c1ccccc1` (stereo unspecified), the result was inactive.

In the case of `Cn1sc(Cl)cc1=O`, the outcome was inactive.

For `Oc1cccc2cccnc12`, the AC50 was 2.07 µM (active).

As to `CC(C)(C)c1cc(O)ccc1O`, the result was inactive.

`CCNc1nc(NC(C)(C)C)nc(SC)n1`: the result was inactive.

`CC(C)c1ccc(CO)cc1`: the outcome was inactive.

Regarding `CC(C)(C)CC(C)(C)c1ccc(O)cc1`, the AC50 is 13.2 µM (active).

Regarding `CCN1CCC2(CC1)COc1cc3c(cc12)N(C(=O)c1ccc(-c2ccc(-c4nnc(C)o4)cc2C)cc1)CC3`, the concentration at half-maximal activity (AC50) is 18.7 µM (active).

With `O=Cc1cccc(Oc2ccccc2)c1`, the result was inactive.

For `Cc1ccccc1N`, the result was inactive.

As for `O=C(O)C(Cl)(Cl)Cl`, the result was inactive.

As for `O=c1[nH]c(=O)[nH]c(=O)[nH]1`, the outcome was inactive.

For `O=[N+]([O-])c1ccc2c3c(cccc13)CC2`, the outcome was inactive.

As to `C=CC(=O)OCCCCCC(C)C`, the result was inactive.

As for `CCC(C)(C)c1ccc(O)c(C(C)(C)CC)c1`, the AC50 is 26.6 µM (active).

`CCOP(=S)(OCC)SCCS(=O)(=O)CC`: the result was inactive.

As for `Nc1ncc([N+](=O)[O-])s1`, the outcome was inactive.

For `O=C(O)C(F)(F)C(F)(F)C(F)(F)C(F)(F)C(F)(F)C(F)(F)C(F)(F)C(F)(F)C(F)(F)C(F)(F)F`, the AC50 was 7.65 µM (active) and 5.33 µM (active); the outcome was inactive.

As for `O=C(O)C(F)(F)C(F)(F)C(F)(F)C(F)(F)C(F)(F)C(F)(F)F`, the result was inactive.

In the case of `NC(=O)O`, the outcome was inactive.

For the molecule `Oc1c(I)cc(I)cc1I`, the half-maximal activity concentration (AC50) is 3.34 µM (active).

With `NC(=S)Nc1ccccc1`, the result was inactive.

In the case of `COP(=S)(OC)Oc1ccc(S(=O)(=O)N(C)C)cc1`, the result was inactive.

As to `COC[C@H](C)N(C(=O)CCl)c1c(C)csc1C`, the outcome was inactive.

For the molecule `Nc1ccc(-c2ccc(N)c(Cl)c2)cc1Cl`, the result was inactive.

Read-out in another assay: Interleukin-8 (IL8), CXCL8 (gene 3576)
As to the kind of experiment: BSK_CASM3C_IL8: BioMAP Diversity Plus: CASM3C Assay for Interleukin-8 (IL8) Biomarker Activity (AID 2283042).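 Also: IL-8 protein level quantified by ELISA.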 The settings on record: primary human coronary artery smooth muscle cells; actives raise or lower the signal.
Turning to `ClCC(Cl)CCl`, the result was inactive.

Turning to `CCOP(=S)(OCC)SCSP(=S)(OCC)OCC`, the result was inactive.

With `CC(=O)C(Cl)C(=O)N(C)C` (stereo unspecified), the outcome was inactive.

Take `COc1cc(-c2ccc(N)c(OC)c2)ccc1N`: the outcome was inactive.

As for `O=C1C2(Cl)C3(Cl)C4(Cl)C(Cl)(Cl)C5(Cl)C3(Cl)C1(Cl)C5(Cl)C24Cl` (stereo unspecified), the AC50 is 35.6 µM (active).

As for `CCOC(=O)/C=C(C)/C=C/C[C@@H](C)CCCC(C)C`, the result was inactive.

Regarding `CCOP(=S)(OCC)Oc1ccc(S(C)=O)cc1` (stereo unspecified), the result was inactive.

Turning to `ClC1(Cl)C2(Cl)C3(Cl)C4(Cl)C(Cl)(Cl)C5(Cl)C3(Cl)C1(Cl)C5(Cl)C24Cl` (stereo unspecified), the result was inactive.

For the molecule `CCC(=O)C(CC(C)N(C)C)(c1ccccc1)c1ccccc1` (stereo unspecified), the result was inactive.

For the molecule `Cn1sc(Cl)cc1=O`, the outcome was inactive.

As for `Oc1cccc2cccnc12`, the result was inactive.

Regarding `CC(C)(C)c1cc(O)ccc1O`, the outcome was inactive.

In the case of `CCNc1nc(NC(C)(C)C)nc(SC)n1`, the result was inactive.

As to `CC(C)c1ccc(CO)cc1`, the result was inactive.

For `CC(C)(C)CC(C)(C)c1ccc(O)cc1`, the AC50 is 30.3 µM (active).

As for `CCN1CCC2(CC1)COc1cc3c(cc12)N(C(=O)c1ccc(-c2ccc(-c4nnc(C)o4)cc2C)cc1)CC3`, the half-maximal activity concentration (AC50) was 27.9 µM (active).

Regarding `O=Cc1cccc(Oc2ccccc2)c1`, the outcome was inactive.

As for `Cc1ccccc1N`, the outcome was inactive.

As for `O=C(O)C(Cl)(Cl)Cl`, the outcome was inactive.

Regarding `O=c1[nH]c(=O)[nH]c(=O)[nH]1`, the result was inactive.

For `O=[N+]([O-])c1ccc2c3c(cccc13)CC2`, the result was inactive.

As for `C=CC(=O)OCCCCCC(C)C`, the result was inactive.

`CCC(C)(C)c1ccc(O)c(C(C)(C)CC)c1`: the concentration at half-maximal activity (AC50) is 38.7 µM (active).

As for `CCOP(=S)(OCC)SCCS(=O)(=O)CC`, the result was inactive.

Regarding `Nc1ncc([N+](=O)[O-])s1`, the outcome was inactive.

Consider `O=C(O)C(F)(F)C(F)(F)C(F)(F)C(F)(F)C(F)(F)C(F)(F)C(F)(F)C(F)(F)C(F)(F)C(F)(F)F`, for which the outcome was inactive.

On to `O=C(O)C(F)(F)C(F)(F)C(F)(F)C(F)(F)C(F)(F)C(F)(F)F`, for which the outcome was inactive.

Regarding `NC(=O)O`, the outcome was inactive.

With `Oc1c(I)cc(I)cc1I`, the outcome was inactive.

`NC(=S)Nc1ccccc1`: the result was inactive.

As for `COP(=S)(OC)Oc1ccc(S(=O)(=O)N(C)C)cc1`, the result was inactive.

Turning to `COC[C@H](C)N(C(=O)CCl)c1c(C)csc1C`, the result was inactive.

With `Nc1ccc(-c2ccc(N)c(Cl)c2)cc1Cl`, the result was inactive.

Read-out in the next assay: Human Leukocyte Antigen - DR isotype (HLADR), HLA-DRA (gene 3122)
The assay is described as follows: BSK_CASM3C_HLADR: BioMAP Diversity Plus: CASM3C Assay for Human Leukocyte Antigen - DR isotype (HLADR) Biomarker Activity (AID 2283043).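 Also: cell-surface HLA-DR protein level quantified by ELISA.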 The settings on record: primary human coronary artery smooth muscle cells; actives raise or lower the signal.
With `ClCC(Cl)CCl`, the outcome was inactive.

Turning to `CCOP(=S)(OCC)SCSP(=S)(OCC)OCC`, the result was inactive.

`CC(=O)C(Cl)C(=O)N(C)C` (stereo unspecified): the half-maximal activity concentration (AC50) was 10.1 µM (active).

Consider `COc1cc(-c2ccc(N)c(OC)c2)ccc1N`, for which the outcome was inactive.

Consider `O=C1C2(Cl)C3(Cl)C4(Cl)C(Cl)(Cl)C5(Cl)C3(Cl)C1(Cl)C5(Cl)C24Cl` (stereo unspecified), for which the half-maximal activity concentration (AC50) was 14.9 µM (active).

For the molecule `CCOC(=O)/C=C(C)/C=C/C[C@@H](C)CCCC(C)C`, the half-maximal activity concentration (AC50) is 18.5 µM (active).

With `CCOP(=S)(OCC)Oc1ccc(S(C)=O)cc1` (stereo unspecified), the result was inactive.

For the molecule `ClC1(Cl)C2(Cl)C3(Cl)C4(Cl)C(Cl)(Cl)C5(Cl)C3(Cl)C1(Cl)C5(Cl)C24Cl` (stereo unspecified), the outcome was inactive.

As for `CCC(=O)C(CC(C)N(C)C)(c1ccccc1)c1ccccc1` (stereo unspecified), the outcome was inactive.

In the case of `Cn1sc(Cl)cc1=O`, the result was inactive.

As for `Oc1cccc2cccnc12`, the AC50 was 3.97 µM (active).

For the molecule `CC(C)(C)c1cc(O)ccc1O`, the concentration at half-maximal activity (AC50) was 20 µM (active).

As for `CCNc1nc(NC(C)(C)C)nc(SC)n1`, the outcome was inactive.

As to `CC(C)c1ccc(CO)cc1`, the outcome was inactive.

Take `CC(C)(C)CC(C)(C)c1ccc(O)cc1`: the AC50 was 11.2 µM (active).

For `CCN1CCC2(CC1)COc1cc3c(cc12)N(C(=O)c1ccc(-c2ccc(-c4nnc(C)o4)cc2C)cc1)CC3`, the half-maximal activity concentration (AC50) was 15.3 µM (active).

`O=Cc1cccc(Oc2ccccc2)c1`: the result was inactive.

Turning to `Cc1ccccc1N`, the result was inactive.

As for `O=C(O)C(Cl)(Cl)Cl`, the outcome was inactive.

Regarding `O=c1[nH]c(=O)[nH]c(=O)[nH]1`, the result was inactive.

For the molecule `O=[N+]([O-])c1ccc2c3c(cccc13)CC2`, the result was inactive.

Take `C=CC(=O)OCCCCCC(C)C`: the outcome was inactive.

In the case of `CCC(C)(C)c1ccc(O)c(C(C)(C)CC)c1`, the AC50 was 16.4 µM (active).

`CCOP(=S)(OCC)SCCS(=O)(=O)CC`: the outcome was inactive.

Consider `Nc1ncc([N+](=O)[O-])s1`, for which the outcome was inactive.

Consider `O=C(O)C(F)(F)C(F)(F)C(F)(F)C(F)(F)C(F)(F)C(F)(F)C(F)(F)C(F)(F)C(F)(F)C(F)(F)F`, for which the AC50 is 19.1 µM (active) and the outcome was inactive.

Consider `O=C(O)C(F)(F)C(F)(F)C(F)(F)C(F)(F)C(F)(F)C(F)(F)F`, for which the outcome was inactive.

For the molecule `NC(=O)O`, the result was inactive.

For `Oc1c(I)cc(I)cc1I`, the outcome was inactive.

Regarding `NC(=S)Nc1ccccc1`, the outcome was inactive.

In the case of `COP(=S)(OC)Oc1ccc(S(=O)(=O)N(C)C)cc1`, the outcome was inactive.

Regarding `COC[C@H](C)N(C(=O)CCl)c1c(C)csc1C`, the outcome was inactive.

Consider `Nc1ccc(-c2ccc(N)c(Cl)c2)cc1Cl`, for which the outcome was inactive.
